KB-3-1 tox = kills parental KB-3-1 adenocarcinoma cells; Potency, µM (highest dose often 46.1 µM), usual class: cytotoxic; 400,000 compounds, 1.4% hits; KB-3-1 viability, CellTiter-Glo ATP luminescence, 72 h; further: on the % scale 0 is the no-effect control and ±100 the full control effect; nearly all actives have a fitted effect of over 60% in size
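Cytotoxicity in the drug-sensitive parental line KB-3-1 was scored as loss of CellTiter-Glo luminescence following 72 h incubation with compound. Values come from curve fitting of normalized concentration-response data.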
KB-V1 cytotox = KB-V1 MDR subline cytotoxicity | KB-V1 MDR cells viability, CellTiter-Glo, 72 h | Potency, µM (highest dose often 46.1 µM), usual class: cytotoxic | 400,000 compounds, 3.4% hits | AID 1347076; further: on the % scale 0 is the no-effect control and ±100 the full control effect; nearly all actives have a fitted effect of over 60% in size
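qHTS viability screen in drug-selected KB-V1 MDR cells: 72 h compound treatment at 37 degrees C, ATP luminescence end point.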
ATXN2 expr inh = ATXN2 expression inhibition; HEK-293 ATXN2-luciferase reporter, luminescence, 24 h; Potency, µM (highest dose often 57 µM), without a hit: at the top dose activity change, negative = inhibition, usual class: inhibitors; 360,000 compounds, 0.72% hits; AID 1745845; further: on the % scale 0 is the no-effect control and ±100 the full control effect; nearly all actives have a fitted effect of over 55% in size
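ATXN2-luciferase reporter cells (luciferase flanked by upstream and downstream ATXN2 gene portions) were treated 24 h at 37 °C with compounds at up to 57 uM. SteadyGlo luminescence gave expression; GF-AFC fluorescence gave viability.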
TGFb SMAD3 inh = blocks TGF-b signaling. AID 588855. Potency, µM (titrated, usually from 46.1 µM), for inactives: top-dose activity, negative = inhibition, most hits filed as inhibitors. HepG2 CAGA-GFP TGF-b/SMAD3 reporter, GFP fluorescence, 18 h; TGF-beta stimulated, 500 pg/mL final. 410,000 compounds, 1.2% hits; further: on the % scale 0 is the no-effect control and ±100 the full control effect; nearly all actives have a fitted effect of over 65% in size
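TGF-beta reporter screen: HEPG2 CAGA-GFP, 1% FBS, 500 pg/mL TGF-beta final, 18 h; per-cell GFP summed per well; curves fitted and categorized by class.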
HepG2 tox = HepG2 cytotoxicity, counter-screen for TGF-b inhibitors. HepG2 CAGA-GFP viability, ATP luminescence, 18 h. Potency, µM (top dose mostly 46.1 µM), for the others: at the top dose activity change, negative = cytotoxicity, actives largely listed as cytotoxic. 410,000 compounds, 0.76% hits
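CellTiter-Glo luminescence gave cytotoxicity after 18 hours at 37 degrees C. The cells were HepG2 CAGA-GFP in 1% FBS DMEM, stimulated with 500 pg/mL TGF-beta after compound addition. %Activity was normalised to no-cell wells (complete cell-killing) and DMSO (no toxicity), and curves were fitted and classified.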
S2 tox = cell viability loss in ATXN counter-screen | S2 cells (HEK-293 line with an ATXN2-luciferase reporter) viability, CellTiter-Fluor protease fluorescence, 24 h | AID 651635 | 400,000 compounds, 0.49% hits | Potency, µM (doses to about 56.7 µM), usual class: cytotoxic; further: nearly all actives have a fitted effect of over 40% in size
* hit, by the source's call; i = inactive; ? = inconclusive; · = no result given; ! = not active in a repeat; [ ] = another dose, or the depositor's remark. Shown are actives, neighbours in structure and some others; about 5.9% of the full set was active somewhere. The call rests on the fitted dose curve; in most records, active means well fitted curve in the direction sought with a large enough effect; inconclusive means small, poorly fitted or top-dose-only effect, or another doubt; inactive means no such curve, though single readings can be large; an effect the other way counts as inactive or inconclusive. Potency means the concentration at half of the fitted maximal effect.

SMILES	KB-3-1 tox	KB-V1 cytotox	ATXN2 expr inh	TGFb SMAD3 inh	HepG2 tox	S2 tox
Cc1nn(C)c(C)c1S(=O)(=O)N(CC(=O)Nc1ccc(F)cc1F)c1ccc(C(C)C)cc1	i	i	·	?	-30%	·
CC12CCC=CC1C(c1cccc(Br)c1)N(Cc1ccccc1)C2=O (stereo not given)	·	·	·	13µM*	-91%	·
Cc1c(N2C(=O)/C(=C/c3ccc(N(C)C)cc3)N(C)C2=S)c(=O)n(-c2ccccc2)n1C	i	i	1%	-3%	-13%	13µM*
Brc1ccc2c(c1)OCCOCCOc1cc(Br)ccc1OCCOCCOCCO2	?	2.3µM*	16µM*	?	-41%	?
Cc1cccc(NC(=O)CSc2nc3ccccc3c3nc(CCn4cncc4C)nn23)c1	i	i	?	?	13µM*	·
CC1=CC(=O)N(c2cccc(C(F)(F)F)c2)C1c1ccc(Cl)cc1 (stereo not given)	i	15µM*	-8%	-12%	-23%	i
COc1ccccc1NC(=O)c1ccc(-c2nc(COc3ccc(C)cc3)c(C)o2)cc1	i	?	1%	-19%	-21%	i
CCc1ccccc1N1CC(c2nc3ccccc3n2Cc2cccc(C)c2)CC1=O (stereo not given)	i	i	?	6.3µM*	-33%	?
CCc1cc2c(=O)n(Cc3ccco3)c(SCc3c(C)noc3C)nc2s1	5.8µM*	2.9µM*	22%	?	-41%	?
COc1cc(-c2noc(C)c2/C=C/c2ccc(OC(C)=O)cc2)cc(OC)c1OC	0.73µM*	1.3µM*!	-6%	?	-1%	?
O=C(NCC1CCCO1)c1ccc([N+](=O)[O-])o1 (stereo not given)	21µM*	?	0%	13µM*	-30%	?
COc1ccc(CNC(=O)C2CCCN2c2nc(C)c3ccccc3n2)cc1 (stereo not given)	·	·	·	·	·	i
COc1cc(CN2CCN(Cc3ccc([N+](=O)[O-])cc3)CC2)c([N+](=O)[O-])cc1OC	?	i	·	?	-22%	i
Cc1ccccc1NC(=S)N(C)Cc1cn(C)c2ccccc12	i	18µM*	2%	20%	11%	i
CCC(C(=O)NC1CCCCC1)n1c(SCc2cccc(F)c2)nc2ccncc21 (stereo not given)	i	i	-11%	?	-26%	?
CCOC(=O)C1=C(C)N=c2sc(=Cc3cc(Cl)c(OCC(=O)O)c(Cl)c3)c(=O)n2C1c1cccc(OC)c1 (stereo not given)	i	i	-8%	-2%	-26%	i
COc1ccc(-c2nc(CSCC(=O)NCCc3ccc(C)cc3)c(C)o2)cc1OC	i	i	·	-2%	-7%	·
Cc1ccn2c(=O)cc(CSc3nnc(C)s3)nc2c1	·	·	·	1%	-2%	·
COc1ccc(C(=O)NCc2nnc(SC)n2-c2ccccc2C)c(OC)c1OC	·	·	·	·	·	i
CCCc1cc(C(=O)N/N=C/c2ccc(CC)s2)c2ccccc2n1	?	5.8µM*	?	-8%	-6%	?
CC(C)(C)C(=O)Nc1nnc(-c2ccncc2)o1	i	i	1%	0%	1%	i
CN(CC(=O)Nc1cccc(F)c1)C(=O)c1ccc2c(c1)CC(c1ccccc1)OC2=O (stereo not given)	18µM*	?	-37%	12%	-10%	?
Cc1ccc(S(=O)(=O)Nc2ccc(Nc3nccn4c(-c5ccccc5Oc5ccccc5)cnc34)cc2)cc1	i	i	11%	3%	-38%	i
COc1ccc(-c2csc(N3C(=O)C4C5c6ccccc6C(c6ccccc65)C4C3=O)n2)cc1 (stereo not given)	i	6.5µM*	4%	-30%	-11%	?
CC[C@]12CCCN3CCc4c(n(c5ccccc45)[C@@](O)(C(=O)OC)C1)[C@@H]32	i	i	4%	3%	2%	i
SMILES	KB-3-1 tox	KB-V1 cytotox	ATXN2 expr inh	TGFb SMAD3 inh	HepG2 tox	S2 tox
FC(F)(F)c1cccc(-c2cc3nc(NCCOc4ccccc4)ccn3n2)c1	i	i	-26%	?	-85%	?
Cc1cnc(-n2ncc(C(=O)N(C)C3CCOC3)c2-c2cccs2)nc1-c1ccc(F)cc1 (stereo not given)	·	·	·	·	·	i
Cc1cnc(-n2ncc(C(=O)NCc3ccccn3)c2C2CC2)nc1-c1cccs1	·	·	·	·	·	i
CN1CCCC(CNC(=O)c2cnn(-c3ncc4c(n3)-c3ccccc3CC4)c2C2CC2)C1 (stereo not given)	·	·	·	·	·	i
CCCS(=O)c1ccc2nc(NC(=O)OC)[nH]c2c1 (stereo not given)	·	·	-12%	·	·	i
O=C(NCC1CCC2(CCN(Cc3c[nH]c4ccccc34)CC2)O1)C1CCOCC1 (stereo not given)	·	·	·	·	·	i
Cc1cc(=O)oc2cc(OCC(=O)N3CC(C)OC(C)C3)ccc12 (stereo not given)	i	i	-8%	-1%	0%	i
CCCCNc1nc(NCc2ccccc2)nc2ccccc12	?	?	22µM*	·	·	32µM*
Cc1onc(-c2ccc3c(c2)OCO3)c1-c1ccc2[nH]ccc2c1	?	?	-23%	13µM*	-13%	?
CC(C)(C)OC(=O)C(Cc1ccc(OC(C)(C)C)cc1)NC(=O)CNC(=O)OCc1ccccc1 (stereo not given)	?	2.9µM*	-19%	?	-4%	i
CC(C)c1ccc(CC(=O)N2CCC2(C)C(=O)NS(=O)(=O)c2cccc(OC(F)F)c2)cc1 (stereo not given)	i	i	-4%	9%	0%	i
CCCCCCCCCC(=O)N[C@@H](Cc1c[nH]c2ccccc12)C(=O)N[C@H](CC(N)=O)C(=O)N[C@@H](CC(=O)O)C(=O)N[C@@H]1C(=O)NCC(=O)N[C@@H](CCCN)C(=O)N[C@@H](CC(=O)O)C(=O)N[C@H](C)C(=O)N[C@@H](CC(=O)O)C(=O)NCC(=O)N[C@H](CO)C(=O)N[C@@H]([C@@H](C)CC(=O)O)C(=O)N[C@@H](CC(=O)c2ccccc2N)C(=O)O[C@@H]1C	·	·	5%	·	·	·
